The entries come from a sample that favours hits as a whole.
HSV replic up: HSV replication enhancement; HSV replication augmentation in cells, fold increase; maximum fold increase; 220,000 compounds, 0.005% hits; AID 1956; in the data active = maximum fold increase above about 1.5; inconclusive = no clear call, values can overlap the other calls; tested in PC3 cells
ROMK primary: modulates human ROMK potassium channel activity; P48048; Tet-inducible ROMK, thallium flux fluorescence; actives lie on both sides; B-score at 10 µM; 130,000 compounds, 2% hits; AID 1918;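 active = signal ratio slope over the read window, or its plate-corrected B-score, at least 3 SD from the plate mean, either direction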;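 note: B-score of the F/F0 ratio slope over 7 to 12 s after thallium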
Target sequence (P48048 whole entry, looked up): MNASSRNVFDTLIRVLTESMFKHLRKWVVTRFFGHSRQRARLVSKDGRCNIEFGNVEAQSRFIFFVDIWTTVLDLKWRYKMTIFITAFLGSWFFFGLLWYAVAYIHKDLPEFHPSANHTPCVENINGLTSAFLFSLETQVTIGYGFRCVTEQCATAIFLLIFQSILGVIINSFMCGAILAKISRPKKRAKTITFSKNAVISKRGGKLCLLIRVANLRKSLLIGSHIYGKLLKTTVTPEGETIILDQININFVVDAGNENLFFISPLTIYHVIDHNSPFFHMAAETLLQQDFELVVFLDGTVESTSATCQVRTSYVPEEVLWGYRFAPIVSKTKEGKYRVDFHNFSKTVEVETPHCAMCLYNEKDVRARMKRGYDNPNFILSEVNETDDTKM
Insulin prom inh: TRM-6 insulin promoter activity inhibition. inhibition, % at 2 µM. TRM-6 cells (human fetal islet line), insulin promoter-eGFP reporter, imaging; reporter expression induced with tamoxifen. AID 1273. 130,000 compounds, 0.9% hits;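 active = inhibition above the mean plus 3 SD, with well images judged a real hit on visual review, cut at about 60% in these data, passing the limit was not always enough; inconclusive = inhibition over the cutoff but images rejected on review; inactive = inhibition not above the cutoff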
TbHK1 inh: blocks Trypanosoma brucei hexokinase 1 activity; recombinant TbHK1, G6PDH-coupled NADH A340; inhibition, % at 10 µM; 220,000 compounds, 0.11% hits;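 active = inhibition of 50% or more in the single-dose primary screen; inactive = inhibition below 50%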
Insulin prom up: MIN6 insulin promoter up-regulation; MIN6 insulin promoter-GFP reporter, high-content imaging; hits give high values; z-score at 5 µM; 190,000 compounds, 0.3% hits;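 active = z-score above 3 at 5 µM with at least 500 cells counted in the well; inconclusive = wells under 500 cells, flagged as cytotoxic or low count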
ROMK retest: confirmation of human ROMK potassium channel modulators. shares compounds with ROMK primary. ROMK thallium flux, fluorescence ratio; hits give low values. normalized thallium flux (F/F0 slope) at 10 µM. 3,000 compounds, 54% hits. AID 1917;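 active = Flux at 10 µM at least 3 SD below or above vehicle control mean in one or both replicates; inconclusive = no clear call, values can overlap the other calls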
Large screens that a line does not name were inactive (follow-up assays come after a bar, where shown).

COc1ccc(CN(C(=O)Cn2nnc(-c3ccc(C)o3)n2)C(C(=O)NCC2CCCO2)c2ccco2)cc1 (stereo not given)	none
CC1CC(C)CN(CCOc2ccc(Br)cc2)C1 (stereo not given)	none
CCn1cc(C2C3=C(CC(C)(C)CC3=O)N(c3ccccc3)C3=C2C(=O)CC(C)(C)C3)c(C)n1	none (no result: ROMK primary)
CNC(=O)/C(C#N)=C/c1c(N(Cc2ccccc2)Cc2ccccc2)nc2c(C)cccn2c1=O	none (no result: ROMK primary, Insulin prom inh) | ROMK retest 0.059
CCOC(=O)c1c(CSC(=N)N)n(-c2ccccc2)c2cc(Br)c(OC(C)=O)cc12	none (no result: ROMK primary, Insulin prom inh) | ROMK retest 0.058
CC(C)N(CCO)C(=O)CCc1nnc(Cc2cccc(C(F)(F)F)c2)o1	none (no result: Insulin prom inh, Insulin prom up)
CC(=O)c1cc(-c2ccccc2)n(CCC(=O)NC(C)(C)C)c1C	none
CN(C)/C=C/C(=O)c1ccc(F)cc1F	none (no result: ROMK primary, Insulin prom inh)
CCc1ccc(O)c(N=Cc2cccc(C)c2O)c1	none (no result: ROMK primary)
Cc1nc2ccccc2n1CC(O)COc1ccc(Br)cc1 (stereo not given)	none (no result: ROMK primary, Insulin prom inh)
CCn1c(/C=C/Nc2ccccc2)[n+](CC)c2ccc(Cl)cc21	ROMK primary -3.2 | ROMK retest inconclusive
COc1cc(C)c(Cl)cc1S(=O)(=O)NC1CC(C)(C)NC(C)(C)C1	ROMK primary -6.4 (no result: Insulin prom inh) | ROMK retest 0.052
COc1ccccc1C1c2c(C)nn(-c3ccccc3)c2NC(=O)C1NC(=O)c1ccccc1 (stereo not given)	none
Cc1ccc(NC(=O)CSc2nnc(-c3ccncc3)n2C)cc1S(=O)(=O)N1CCOCC1	none
COc1cccc(CNC(=O)CCC2CCCN(C/C=C/c3ccccc3OC)C2)c1 (stereo not given)	ROMK primary -5.5 (no result: Insulin prom inh) | ROMK retest 0.065
CCc1ccc(C(=O)OCC(=O)c2c(N)n(CC(C)C)c(=O)n(C)c2=O)cc1	ROMK primary -10.6 | ROMK retest inactive
CCOC(=O)CSC1=C(C#N)C(c2ccccc2OCC)C(C#N)C(=O)N1 (stereo not given)	ROMK primary 3.22 (no result: Insulin prom inh, Insulin prom up) | ROMK retest inactive
CC(C)(C)NC(=O)CN(Cc1cccs1)C(=O)C1COc2ccccc2O1 (stereo not given)	none (no result: ROMK primary)
CCOC(=O)c1cnc2c(cnn2C)c1NCCCn1ccnc1	ROMK primary -2.9 (no result: Insulin prom inh) | ROMK retest inactive
COC(=O)c1cc(C(=O)N2CCN(c3cccc(C)c3C)CC2)cc([N+](=O)[O-])c1	ROMK primary 2.8 (no result: Insulin prom inh) | ROMK retest inconclusive
COCCNC(=O)c1cc(-c2ccc3c(c2)OCO3)on1	none (no result: HSV replic up, ROMK primary, Insulin prom inh) | ROMK retest inactive
CC(C)c1cccc(C(C)C)c1NC(=O)COC(=O)C1=COCCO1	none (no result: Insulin prom inh)
Cc1ccc(-n2cc(CNC(C)c3cnn(C)c3)c(-c3ccc(F)cc3)n2)cc1 (stereo not given)	ROMK primary -2.7 (no result: Insulin prom up) | ROMK retest 0.051
COc1ccc(C/C(O)=C(\C#N)c2nc3ccccc3s2)cc1	ROMK primary -3.1 | ROMK retest 0.06
CCc1ccc(NC(=O)C(C)OC(=O)c2cc(=O)[nH]c3ccc(S(=O)(=O)Nc4ccc(F)cc4)cc23)cc1 (stereo not given)	Insulin prom inh inconclusive
Cn1c(=O)c([N+](=O)[O-])c(-n2ccnc2)c2ccccc21	ROMK primary -8.34 (no result: Insulin prom inh) | ROMK retest 0.0475
CCOC(=O)c1c(-c2ccc(-c3ccccc3)cc2)csc1NC(=O)C1C2CCC(O2)C1C(=O)O (stereo not given)	none (no result: ROMK primary, Insulin prom up) | ROMK retest 0.11
COc1ccc(-n2cc(C(=O)c3cc(Cl)ccc3O)cc(C#N)c2=O)cc1	ROMK primary 2.7 | ROMK retest inactive
C=CCn1c(O)c(C=Nc2ccc(CN3CCCCC3)cc2)c(=O)[nH]c1=S	none (no result: Insulin prom inh)
CC1(C)N([O-])C2=C(CCCC2)[N+]1=O	none (no result: Insulin prom inh)
CCCn1nc(NC(=O)c2cccs2)c2cc3cc(C)ccc3nc21	none (no result: Insulin prom inh, Insulin prom up)
CC1CCN(CCCCOc2cccc(Br)c2)CC1	none
S=c1[nH]c2cc(-c3ccccc3)ccc2o1	none (no result: ROMK primary, Insulin prom inh) | ROMK retest 0.106
CCCCCn1c(=N)n(CC(O)COc2ccccc2OC)c2ccccc21 (stereo not given)	none (no result: ROMK primary, Insulin prom inh) | ROMK retest 0.0475
O=C(Cn1cnc2ccccc2c1=O)Nc1nnc(SCc2ccc(Cl)cc2)s1	none (no result: ROMK primary, Insulin prom inh)
COc1ccccc1OCC(O)Cn1c(=N)n(Cc2ccccc2)c2ccccc21 (stereo not given)	ROMK primary -7.83, Insulin prom up inconclusive | ROMK retest 0.0479
CCCCN1C(=O)/C(=C2/Sc3ccccc3N2C)S/C1=N\c1ncn[nH]1	none (no result: Insulin prom up)
Cc1c(NCc2ccccc2O)c(=O)n(-c2ccccc2)n1C	none (no result: ROMK primary, Insulin prom inh)
CCCCc1cc(=O)oc2cc(C)cc(O)c12	none (no result: ROMK primary) | ROMK retest 0.0542
CCOc1cc2c3c(c1)C(C)=CC(C)(C)N3C(=O)C2=O	ROMK primary 3.2 | ROMK retest inactive
CCc1cc2c(NCc3ccco3)ncnc2s1	ROMK primary -3.92, Insulin prom up inconclusive | ROMK retest inactive
COc1cccc2sc(Nc3nnc(-c4cccs4)o3)nc12	none (no result: ROMK primary, Insulin prom inh)
COc1ccc(CNc2oc(COc3ccc(Cl)cc3)nc2C#N)cc1	ROMK primary -2.1 (no result: Insulin prom inh) | ROMK retest inactive
COCC(C)n1c(C)cc(C(=O)COC(=O)/C=C/c2cccc(F)c2)c1C (stereo not given)	none
COc1ccc(/C=C/C(=O)c2cc(Br)ccc2OC(=O)c2ccco2)cc1OC	none | ROMK retest inactive
COc1ccc(C2SCC(C(=O)O)N2C(C)=O)cc1 (stereo not given)	none (no result: Insulin prom inh)
CCCCn1c(CNC(=O)C23CC4CC(CC(C4)C2)C3)nnc1SC(C)CC (stereo not given)	none (no result: Insulin prom inh)
Cc1cccc(C(=O)N2CCC(=O)N(C(COCc3cccc(C(F)(F)F)c3)Cc3ccccc3)CC2)c1 (stereo not given)	ROMK primary -3.3 | ROMK retest 0.058
N#Cc1c(NC(=O)CCN2C(=O)c3ccccc3C2=O)oc(-c2ccccc2)c1-c1ccccc1	HSV replic up inconclusive
C=CCOc1ccc(C=Nc2cccc(Cl)c2)c(O)c1	ROMK primary -2.9 | ROMK retest inactive
COc1ccc(CCNC(=O)COC(=O)c2ccc(N3CCCC3=O)cc2)cc1	ROMK primary 1.44 | ROMK retest inactive
CCOC(=O)C(C)Sc1nc(-c2ccccc2)nc2ccccc12 (stereo not given)	none
CCCCn1c(=N)n(CC(O)COc2cccc(C)c2)c2ccccc21 (stereo not given)	ROMK primary -5.78, Insulin prom up inconclusive | ROMK retest 0.0511
Cc1noc(C)c1COC(=O)c1cnc(Cl)c(Cl)c1	none
CN(/N=C\c1ccc(O)c(O)c1)c1nc(-c2ccccc2)cc(-c2ccccc2)n1	Insulin prom up inconclusive
COc1cccc(CNCCc2c[nH]c3ccccc23)c1OCc1ccccc1	none (no result: ROMK primary, Insulin prom inh) | ROMK retest 0.0587
C=CCSc1nnc(C)c(/C=C/Nc2ccc(Cl)cc2)n1	HSV replic up inconclusive, ROMK primary -3 (no result: Insulin prom inh, Insulin prom up) | ROMK retest 0.046
O=c1c2ccccc2sn1-c1ccc(S(=O)(=O)N2CCCC2)cc1	none
CN(C)C(CNC(=O)c1cccc(OC(F)F)c1)c1ccco1 (stereo not given)	ROMK primary 1.1 | ROMK retest inactive
Cc1sc2ncnc(NC3CCN(Cc4ccccc4)CC3)c2c1C	ROMK primary -3.7 | ROMK retest inconclusive

Screening results from PubChem BioAssay.
